We go through 20 compounds from PubChem BioAssay (NCI).

Experiment [1] is described as follows: NCI Yeast Anticancer Drug Screen. Data for the rad50 strain (AID 155).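 Note: 0% = growth of vehicle-only cultures of the same strain.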 The settings on record: S. cerevisiae rad50 strain growth inhibition; at 50.0 µM; hits give high values. Summed up: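 Vehicle-treated cultures provide the reference for the growth inhibition reported for compound-exposed, repair-deficient yeast.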
Experiment [2] can be described thus: NCI Yeast Anticancer Drug Screen. Data for the mec2-1 strain (AID 157). The settings on record: S. cerevisiae mec2-1 strain, at 50.0 µM, hits give high values. A digest of the protocol:
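Each compound was tested on mec2-1 yeast, a strain altered in DNA damage repair or cell cycle control. Growth inhibition is reported relative to vehicle.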

The nature of experiment [3]: NCI Yeast Anticancer Drug Screen. Data for the sgs1 mgt1 strain (AID 161).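 Note: 0% = growth of cultures given vehicle only.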 The note with it: S. cerevisiae sgs1 mgt1 strain, at 50.0 µM, hits give high values. Summed up: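 Mutant yeast exposed to compound; growth scored against vehicle-only wells.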
Experiment [4] in a line: NCI Yeast Anticancer Drug Screen. Data for the cln2 rad14 strain (AID 165).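 Note: 0% = growth equal to vehicle treated cultures.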 The note with it: S. cerevisiae cln2 rad14 strain, at 50.0 µM, hits give high values. Summed up: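 Test compounds were added to cln2 rad14 yeast cultures; inhibition of growth was then determined by comparison with vehicle treatment.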
Experiment [5] can be described thus: NCI Yeast Anticancer Drug Screen. Data for the bub3 strain (AID 167). The settings on record: S. cerevisiae bub3 mutant strain, at 50.0 µM, hits give high values. A digest of the protocol: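 Mutant yeast screening strain plus compound; vehicle-treated cultures serve as the 0% inhibition reference.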
Experiment [6] is described as follows: NCI Yeast Anticancer Drug Screen. Data for the mlh1 rad18 strain (AID 175). The settings on record: S. cerevisiae mlh1 rad18 strain growth inhibition; at 50.0 µM; hits give high values. Summed up: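 Inhibition values reflect reduced growth of mutant yeast versus vehicle-treated controls following compound exposure; the mutations affect DNA damage repair.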

Compounds without any hit were thinned out: in the full panel of roughly 79,000, 15% have a hit. A number with no mark means an inactive call. Calls of active or inactive are those of the source. Cut-off read from the data, not from the text of the source: active = growth inhibition above about 70%; inactive = the rest. Where a SMILES comes first, the peptide text is derived from it. [ ]: non-standard residue; d: D form. The star is where a group is joined. ξ: configuration not given here. X14 = COC1=CC(=O)N(C(=O)C(O*)C(C)C)C1Cc1ccccc1; ξNMe2Val = CC(C)C(C(=O)*)N(C)C; NMeV = CN[CH](C(=O)O)C(C)C

In the case of `[CH3][Sb]1([CH3])([I])[CH2]CC[CH2]1`, the growth inhibition in experiment [1] was -6.55%; in experiment [2] it was -5.35%; in experiment [3] it was -5.75%; in experiment [4], -11.1%; in experiment [5], 27.2%; in experiment [6], 33.9%.
On to `CC1CC(C)OP(Oc2ccccc2)O1` (stereo not given), for which the growth inhibition is -24.6% in experiment [1]; 4.05% in experiment [2]; -21.8% in experiment [3]; -15.7% in experiment [4]; -7.15% in experiment [5]; -10.5% in experiment [6].
Regarding `Oc1ccccc1C1NCCc2[nH]cnc21` (stereo not given), the growth inhibition in experiment [1] was 39%; in experiment [2], 11.3%; in experiment [3], 14.4%; in experiment [4] it was 30.8%; in experiment [5] it was 4.15%; in experiment [6], 7.9%.
As to `CN(C)C(=O)O/N=C(\c1ccccc1)C(F)(F)F`, the growth inhibition in experiment [1] is 35.7%; in experiment [2] it was -0.15%; in experiment [3] it was 20.5%; in experiment [4], 15.4%; in experiment [5], 20.7%; in experiment [6], 30.6%.
For the compound `CC(=O)[CH-]C(C)=O.O=[N+]([O-])O.[NH-]C1CCCCC1[NH-].[Pt+4]` (stereo not given), the growth inhibition was 97.2% (active) in experiment [1]; 98.5% (active) in experiment [2]; 94.3% (active) in experiment [3]; 98% (active) in experiment [4]; 98.8% (active) in experiment [5]; 94.8% (active) in experiment [6].
As to `CCCCOCCOC(=O)CCl`, the growth inhibition in experiment [1] is 9.1%; in experiment [2], -21.1%; in experiment [3], 33%; in experiment [4], -14.8%; in experiment [5] it was -4.95%; in experiment [6] it was 14.8%.
As to `COc1ccc2c(c1)C13CCCCC1C(C2)[N+](C)([O-])CC3` (stereo not given), the growth inhibition in experiment [1] was -6.8%; in experiment [2], -19.1%; in experiment [3], 6.35%; in experiment [4], -38.1%; in experiment [5], -10.9%; in experiment [6], 4.95%.
With `COc1cc2cc(c1Cl)N(C)C(=O)CC(OC(=O)C(C)C)C1(C)OC1C(C)C1CC(O)(NC(=O)O1)C(OC)/C=C/C=C(C)C2` (stereo not given), the growth inhibition in experiment [1] was -15.9%; in experiment [2], -9.9%; in experiment [3], -19.4%; in experiment [4], -22.8%; in experiment [5], -21.2%; in experiment [6], -3.7%.
`Cc1cc(O)c2c(c1)OC(C)(C)C1=C2CC(C)CC1` (stereo not given): the growth inhibition in experiment [1] is -6.4%; in experiment [2], 10.8%; in experiment [3], -1.05%; in experiment [4], -52.8%; in experiment [5] it was -16.1%; in experiment [6], -21.9%.
Regarding `Clc1cccc2nncc(N3CC3)c12`, the growth inhibition in experiment [1] is 2%; in experiment [2], 23.6%; in experiment [3] it was -17.2%; in experiment [4] it was -6.2%; in experiment [5], -9.05%; in experiment [6], 9.25%.
Turning to `Cc1ccc2[nH]c(=S)n(-c3cccc(C(F)(F)F)c3)c(=O)c2c1`, the growth inhibition in experiment [1] is 17.8%; in experiment [2] it was 6.35%; in experiment [3], 21.4%; in experiment [4], 20.7%; in experiment [5], 22.6%; in experiment [6], 16.5%.
Consider `CN(C)C(=O)N(CCCl)N=O`, for which the growth inhibition in experiment [1] was 5.1%; in experiment [2] it was -4.2%; in experiment [3], 1.45%; in experiment [4], 2.55%; in experiment [5] it was 13.1%; in experiment [6], 20.8%.
`NC(=O)Cc1ccccc1`: the growth inhibition was -17.1% in experiment [1]; -14.9% in experiment [2]; -6.55% in experiment [3]; 8.75% in experiment [4]; -2.45% in experiment [5]; 24.9% in experiment [6].
Consider `O=c1n(CC2CO2)c2ccccc2n1CC1CS1` (stereo not given), for which the growth inhibition was -7.4% in experiment [1]; -36% in experiment [2]; 7% in experiment [3]; -12.8% in experiment [4]; -41.4% in experiment [5]; 1.7% in experiment [6].
In the case of `O=C(Nc1cccc(S(=O)(=O)F)c1)/C(=C/c1ccc([N+](=O)[O-])cc1)c1ccccc1`, the growth inhibition in experiment [1] was 88.5% (active); in experiment [2], 86% (active); in experiment [3], 86.7% (active); in experiment [4] it was 79.2% (active); in experiment [5], 81.2% (active); in experiment [6], 88.2% (active).
As for `c1ccc(-c2c[se]nn2)cc1`, the growth inhibition is 4.65% in experiment [1]; -10.1% in experiment [2]; -2.6% in experiment [3]; -26.6% in experiment [4]; -11.2% in experiment [5]; 10.1% in experiment [6].
Turning to `COC1=CC(=O)N(C(=O)C(OC(=O)C2CCCN2C(=O)C2CCCN2C(=O)C(C(C)C)N(C)C(=O)C(NC(=O)C(C(C)C)N(C)C)C(C)C)C(C)C)C1Cc1ccccc1` (stereo not given) (ξNMe2Val-V[NMeV]PP-X14; configuration not given here), the growth inhibition was 16.9% in experiment [1]; -21.4% in experiment [2]; -4.25% in experiment [3]; -7.6% in experiment [4]; 28.9% in experiment [5]; -32.6% in experiment [6].
Consider `NCCCN1CCN(c2ccccc2)CC1`, for which the growth inhibition was -0.45% in experiment [1]; -30.2% in experiment [2]; -12.6% in experiment [3]; 26% in experiment [4]; -28.6% in experiment [5]; -39.5% in experiment [6].
Turning to `Cc1cc(C)c(O)c(C)c1`, the growth inhibition in experiment [1] was 10.2%; in experiment [2], -18.3%; in experiment [3] it was -5.45%; in experiment [4], 14.4%; in experiment [5], -5.25%; in experiment [6], 4.45%.
For `NC1Cc2cc(O)ccc2C1=O` (stereo not given), the growth inhibition is -5.95% in experiment [1]; 22.2% in experiment [2]; -3.35% in experiment [3]; 20.2% in experiment [4]; 22.8% in experiment [5]; 0.7% in experiment [6].
